Reference: the supplement of paper PMC10849652
About 7,900 targets were measured; listed, in parts, are those with a hit and a random draw of the rest. About 0.6% of all pairs of compound and target were hits.

What was measured:
Experiment in all cases: log2 fold change, soluble protein after heating vs DMSO (PISA); higher = thermal stabilisation; K562 cells, 10 uM, 30 min; active = over 0.2 and 3.5 SD of the protein, either way, in both replicates (recomputed)
IRAK-1-4 Inhibitor I = compound: C1COCCN1CCN2C3=CC=CC=C3N=C2NC(=O)C4=CC(=CC=C4)[N+](=O)[O-] [IRAK-1-4 Inhibitor I]
How it was run: (§1)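 Quantification of soluble protein used TMTpro 16plex LC-MS/MS, with channel sums equalised. Samples were the supernatant after 21,000xg for 90 min of pooled aliquots from K562 cells (2×10^6 cells/mL) treated with 10 μM compound for 30 min, heated for 3 min over 48°C-58°C, and extracted in PBS with 0.5% NP-40 at 4°C. Values, from duplicates, describe thermal stability against control samples on a log2 fold-change scale.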

ibrutinib = compound: C=CC(=O)N1CCC[C@@H](n2nc(-c3ccc(Oc4ccccc4)cc3)c3c(N)ncnc32)C1 [ibrutinib]
How it was run: as §1

[1] = compound: CC(=O)c1cnc2ccc(-c3cc(Cl)c(O)c(Cl)c3)nc2c1N[C@H]1CC[C@H](CN(C)C)CC1
How it was run: as §1

ralimetinib = compound: CC(C)(C)Cn1c(N)nc2ccc(-c3[nH]c(C(C)(C)C)nc3-c3ccc(F)cc3)nc21 [ralimetinib]
How it was run: as §1

[2] = compound: CC(C)(O)CC(=O)NCCn1ccc2ncnc(Nc3ccc(Oc4cccc(C(F)(F)F)c4)c(Cl)c3)c21
How it was run: as §1

[3] = compound: CC(C)C1=C2N=C(C=C(N2N=C1)NCC3=CC=CC=C3)NCCCCCCN
How it was run: as §1

[4] = compound: CC(C)C[C@@H](C=O)NC(=O)[C@H](CC(C)C)NC(=O)[C@H](CC(C)C)NC(=O)OCc1ccccc1
How it was run: as §1

pinometostat = compound: CC(C)N(C[C@H]1O[C@@H](n2cnc3c(N)ncnc32)[C@H](O)[C@@H]1O)[C@H]1C[C@@H](CCc2nc3cc(C(C)(C)C)ccc3[nH]2)C1 [pinometostat]
How it was run: as §1

[5] = compound: CC1=C(C(CC(=O)N1)C2=CC=C(C=C2)C(F)(F)F)C(=O)NC3=C(C=C4C(=C3)C=NN4)F
How it was run: as §1

[6] = compound: CC1=C(C2=C(C=C1)C(=O)C3=CC=CC=C3N2CCCN)C
How it was run: as §1

[7] = compound: CC1=C(C=C(C=C1)NC(=O)C2=CC(=CC=C2)C(C)(C)C#N)NC3=CC4=C(C=C3)N=CN(C4=O)C
How it was run: as §1

[8] = compound: CC1=C(C=C(C=C1)NC(=O)C2=CC(=CC=C2)N(C)C)NC(=O)C3=CC=C(C=C3)O
How it was run: as §1

[9] = compound: CC1=CC=C(C=C1)SC2=C3C=C(SC3=CN=C2)C(=O)N
How it was run: as §1

[10] = compound: CC1=NC(=CC=C1)C2=C(N=C(N2)C(C)(C)C)C3=CC4=NC=CN=C4C=C3
How it was run: as §1

Nexturastat A = compound: CCCCN(Cc1ccc(C(=O)NO)cc1)C(=O)Nc1ccccc1 [Nexturastat A]
How it was run: as §1

vemurafenib = compound: CCCS(=O)(=O)Nc1ccc(F)c(C(=O)c2c[nH]c3ncc(-c4ccc(Cl)cc4)cc23)c1F [vemurafenib]
How it was run: as §1

[11] = compound: CCCS(=O)(=O)Nc1ccc(F)c(C(=O)c2c[nH]c3ncc(Cl)cc23)c1F
How it was run: as §1

[12] = compound: CCCc1cc(C)[nH]c(=O)c1CNC(=O)c1cc(-c2ccnc(N3CCN(C)CC3)c2)cc2c1cnn2C(C)C
How it was run: as §1

givinostat = compound: CCN(CC)Cc1ccc2cc(COC(=O)Nc3ccc(C(=O)NO)cc3)ccc2c1 [givinostat]
How it was run: as §1

barasertib = compound: CCN(CCCOc1ccc2c(Nc3cc(CC(=O)Nc4cccc(F)c4)[nH]n3)ncnc2c1)CCOP(=O)(O)O [barasertib]
How it was run: as §1

Measured: log2 fold change

ARMC8 (UniProt Q8IUR7)
Sequence of UniProt Q8IUR7 (Q8IUR7 whole entry, looked up): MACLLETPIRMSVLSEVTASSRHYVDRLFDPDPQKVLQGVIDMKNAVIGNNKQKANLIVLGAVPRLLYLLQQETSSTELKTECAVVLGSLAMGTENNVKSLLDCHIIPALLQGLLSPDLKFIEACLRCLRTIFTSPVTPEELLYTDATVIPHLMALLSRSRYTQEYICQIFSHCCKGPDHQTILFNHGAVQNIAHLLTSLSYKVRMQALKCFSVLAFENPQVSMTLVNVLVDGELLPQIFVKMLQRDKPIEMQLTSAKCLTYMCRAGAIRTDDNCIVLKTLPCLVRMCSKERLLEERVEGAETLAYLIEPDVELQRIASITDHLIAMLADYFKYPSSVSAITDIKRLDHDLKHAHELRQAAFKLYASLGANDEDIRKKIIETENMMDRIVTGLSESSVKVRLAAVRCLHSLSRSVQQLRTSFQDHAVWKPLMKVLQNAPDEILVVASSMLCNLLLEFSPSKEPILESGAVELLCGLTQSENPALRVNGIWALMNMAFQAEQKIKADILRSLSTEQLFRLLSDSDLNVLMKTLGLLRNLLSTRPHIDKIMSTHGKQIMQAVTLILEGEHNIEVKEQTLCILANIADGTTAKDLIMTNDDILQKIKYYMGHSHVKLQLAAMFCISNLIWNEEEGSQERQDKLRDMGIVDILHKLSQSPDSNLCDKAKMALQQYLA
inactive: IRAK-1-4 Inhibitor I -0.025 | ibrutinib -0.017 | [1] 0.036 | ralimetinib 0.084 | [2] -0.011 | [3] -0.01 | [4] -0.093 | pinometostat -0.021 | [5] -0.025 | [6] -0.07 | [7] 0.017 | [8] 0.039 | [9] -0.049 | [10] 0.006 | Nexturastat A -0.002 | vemurafenib -0.017 | [11] 0.027 | [12] 0.065 | givinostat 0 | barasertib -0.025

ANKZF1 (UniProt Q9H8Y5)
inactive: IRAK-1-4 Inhibitor I -0.052 | ibrutinib 0.031 | [1] -0.19 | ralimetinib 0.189 | [2] 0 | [3] -0.065 | [4] 0.192 | pinometostat 0.136 | [5] 0.034 | [6] -0.069 | [7] 0.011 | [8] 0 | [9] -0.055 | [10] -0.059 | Nexturastat A 0.399 | vemurafenib -0.011 | [11] -0.042 | [12] 0.132 | givinostat 0.195 | barasertib 0.04

BMP2K (UniProt Q9NSY1)
inactive: IRAK-1-4 Inhibitor I 0.003 | ibrutinib 0.071 | ralimetinib 0.058 | [2] -0.028 | [3] -0.027 | [4] 0.085 | pinometostat -0.008 | [5] 0.023 | [6] -0.009 | [7] 0.01 | [8] 0.033 | [9] -0.017 | [10] -0.011 | Nexturastat A 0.126 | vemurafenib 0.011 | [11] 0.01 | [12] -0.04 | givinostat 0.007 | barasertib -0.014
active: [1] 0.559

ARL2BP (UniProt Q9Y2Y0)
Sequence of UniProt Q9Y2Y0 (Q9Y2Y0 whole entry, looked up): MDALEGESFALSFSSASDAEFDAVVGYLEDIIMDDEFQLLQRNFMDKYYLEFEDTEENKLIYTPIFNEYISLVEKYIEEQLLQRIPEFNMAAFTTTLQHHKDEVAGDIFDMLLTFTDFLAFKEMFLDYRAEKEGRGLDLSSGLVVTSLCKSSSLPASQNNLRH
inactive: IRAK-1-4 Inhibitor I -0.053 | ibrutinib -0.009 | [1] 0.03 | ralimetinib 0.01 | [2] -0.127 | [3] -0.269 | [4] -0.011 | pinometostat -0.037 | [5] -0.002 | [6] -0.028 | [7] 0.154 | [8] -0.033 | [9] 0.012 | [10] 0.281 | Nexturastat A 0.043 | vemurafenib -0.031 | [11] 0.071 | [12] 0.102 | givinostat -0.041 | barasertib 0.079

ARMC10 (UniProt Q8N2F6)
Sequence of UniProt Q8N2F6 (Q8N2F6 whole entry, looked up): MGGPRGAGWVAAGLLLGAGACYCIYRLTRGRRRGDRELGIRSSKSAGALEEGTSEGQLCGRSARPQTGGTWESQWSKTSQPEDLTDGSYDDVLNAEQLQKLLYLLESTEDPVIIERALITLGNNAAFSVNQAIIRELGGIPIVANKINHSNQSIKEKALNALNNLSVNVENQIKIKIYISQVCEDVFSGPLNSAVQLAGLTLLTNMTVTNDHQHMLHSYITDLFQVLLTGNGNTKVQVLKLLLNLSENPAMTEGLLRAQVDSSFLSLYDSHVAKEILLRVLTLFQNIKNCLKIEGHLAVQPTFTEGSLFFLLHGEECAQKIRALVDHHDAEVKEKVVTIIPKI
inactive: IRAK-1-4 Inhibitor I 0.001 | ibrutinib -0.018 | [1] -0.035 | ralimetinib -0.003 | [2] -0.029 | [3] 0.005 | [4] 0.034 | pinometostat 0.033 | [5] 0.003 | [6] 0 | [7] 0.03 | [8] -0.087 | [9] -0.019 | [10] -0.046 | Nexturastat A 0.056 | vemurafenib 0.12 | [11] 0.074 | [12] 0.072 | givinostat 0.063 | barasertib 0.019

BUB1B isoform 3 (UniProt O60566)
Sequence of UniProt O60566 (O60566 whole entry, looked up): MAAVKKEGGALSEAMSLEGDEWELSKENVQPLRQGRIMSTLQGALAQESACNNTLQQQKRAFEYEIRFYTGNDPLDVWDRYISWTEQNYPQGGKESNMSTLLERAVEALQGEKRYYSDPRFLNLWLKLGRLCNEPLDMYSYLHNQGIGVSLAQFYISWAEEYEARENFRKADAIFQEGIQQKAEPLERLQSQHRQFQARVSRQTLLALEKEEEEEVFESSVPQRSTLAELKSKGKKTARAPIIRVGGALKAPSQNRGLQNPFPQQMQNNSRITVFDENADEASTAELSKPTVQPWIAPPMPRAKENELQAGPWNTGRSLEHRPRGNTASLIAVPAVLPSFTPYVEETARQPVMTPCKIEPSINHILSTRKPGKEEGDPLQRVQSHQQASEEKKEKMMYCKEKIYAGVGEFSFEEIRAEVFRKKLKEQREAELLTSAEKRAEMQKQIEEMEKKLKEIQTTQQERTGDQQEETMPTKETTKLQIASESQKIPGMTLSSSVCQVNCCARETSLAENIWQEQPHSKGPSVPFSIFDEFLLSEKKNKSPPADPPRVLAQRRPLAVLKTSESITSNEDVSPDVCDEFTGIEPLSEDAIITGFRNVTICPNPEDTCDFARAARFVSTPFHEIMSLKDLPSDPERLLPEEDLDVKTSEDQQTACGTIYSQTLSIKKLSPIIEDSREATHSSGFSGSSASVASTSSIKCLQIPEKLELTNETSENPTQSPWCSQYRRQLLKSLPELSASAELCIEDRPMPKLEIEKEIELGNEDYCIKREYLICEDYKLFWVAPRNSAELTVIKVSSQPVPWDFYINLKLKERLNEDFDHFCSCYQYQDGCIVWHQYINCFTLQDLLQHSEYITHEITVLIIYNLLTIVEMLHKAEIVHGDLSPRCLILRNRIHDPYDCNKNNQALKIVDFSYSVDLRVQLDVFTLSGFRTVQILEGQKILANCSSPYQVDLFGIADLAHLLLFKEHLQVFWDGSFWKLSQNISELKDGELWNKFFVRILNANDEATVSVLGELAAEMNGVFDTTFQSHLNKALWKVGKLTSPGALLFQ
inactive: IRAK-1-4 Inhibitor I -0.092 | ibrutinib -0.039 | [1] -0.023 | ralimetinib 0.106 | [2] -0.089 | [3] -0.098 | [4] 0.09 | pinometostat 0.11 | [5] -0.011 | [6] 0.017 | [7] 0.004 | [8] -0.031 | [9] 0.059 | [10] -0.014 | Nexturastat A 0.087 | vemurafenib 0.058 | [11] 0.14 | [12] 0.043 | givinostat 0.118 | barasertib 0.034

ACIN1 (UniProt Q9UKV3)
Sequence of UniProt Q9UKV3 (Q9UKV3 whole entry, looked up): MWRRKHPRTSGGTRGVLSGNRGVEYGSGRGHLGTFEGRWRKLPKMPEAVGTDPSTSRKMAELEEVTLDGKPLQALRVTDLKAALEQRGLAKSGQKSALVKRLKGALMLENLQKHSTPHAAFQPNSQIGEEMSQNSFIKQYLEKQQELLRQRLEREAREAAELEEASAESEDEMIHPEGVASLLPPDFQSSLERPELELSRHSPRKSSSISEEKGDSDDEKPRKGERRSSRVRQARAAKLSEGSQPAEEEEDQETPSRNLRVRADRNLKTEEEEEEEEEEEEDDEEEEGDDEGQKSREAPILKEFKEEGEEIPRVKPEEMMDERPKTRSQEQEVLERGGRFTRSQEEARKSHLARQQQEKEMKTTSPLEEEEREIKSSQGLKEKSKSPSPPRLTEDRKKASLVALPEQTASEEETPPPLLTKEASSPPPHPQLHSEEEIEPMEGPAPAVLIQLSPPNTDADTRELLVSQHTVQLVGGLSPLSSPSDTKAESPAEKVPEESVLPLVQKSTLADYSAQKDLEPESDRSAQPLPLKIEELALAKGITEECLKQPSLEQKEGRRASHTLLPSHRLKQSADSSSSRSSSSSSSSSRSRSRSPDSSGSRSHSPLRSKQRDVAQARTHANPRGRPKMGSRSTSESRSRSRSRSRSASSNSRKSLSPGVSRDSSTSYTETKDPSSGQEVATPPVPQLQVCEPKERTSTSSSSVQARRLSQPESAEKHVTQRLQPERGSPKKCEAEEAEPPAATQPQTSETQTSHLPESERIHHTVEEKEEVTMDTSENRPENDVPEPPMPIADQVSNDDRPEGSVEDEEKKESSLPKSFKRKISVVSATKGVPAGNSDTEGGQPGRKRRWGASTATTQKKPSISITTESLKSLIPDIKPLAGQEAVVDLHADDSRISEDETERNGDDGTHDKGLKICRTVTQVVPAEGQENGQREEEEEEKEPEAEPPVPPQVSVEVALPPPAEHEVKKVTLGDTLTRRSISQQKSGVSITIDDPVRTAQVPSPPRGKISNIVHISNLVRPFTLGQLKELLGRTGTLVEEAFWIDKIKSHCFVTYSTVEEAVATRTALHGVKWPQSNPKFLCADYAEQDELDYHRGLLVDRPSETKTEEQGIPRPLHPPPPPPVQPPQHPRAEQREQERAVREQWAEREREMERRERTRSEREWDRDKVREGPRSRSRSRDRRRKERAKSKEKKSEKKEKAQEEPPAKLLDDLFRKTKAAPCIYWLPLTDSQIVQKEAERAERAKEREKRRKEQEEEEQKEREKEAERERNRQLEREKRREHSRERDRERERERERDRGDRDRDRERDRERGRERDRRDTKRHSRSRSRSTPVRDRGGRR
inactive: IRAK-1-4 Inhibitor I -0.052 | ibrutinib 0.004 | [1] -0.155 | ralimetinib 0.063 | [2] 0.043 | [3] -0.022 | [4] -0.026 | pinometostat -0.006 | [5] -0.017 | [7] -0.028 | [8] 0.039 | [9] -0.015 | [10] -0.013 | Nexturastat A 0.044 | vemurafenib 0 | [11] 0.014 | [12] 0.023 | givinostat 0.105 | barasertib -0.008
active: [6] -0.369

ARF4 (UniProt P18085)
Sequence of UniProt P18085 (P18085 whole entry, looked up): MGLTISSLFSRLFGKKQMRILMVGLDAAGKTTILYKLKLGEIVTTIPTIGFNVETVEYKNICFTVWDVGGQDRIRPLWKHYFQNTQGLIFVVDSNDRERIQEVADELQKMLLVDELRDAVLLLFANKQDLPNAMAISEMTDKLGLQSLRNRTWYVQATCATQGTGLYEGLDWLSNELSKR
inactive: IRAK-1-4 Inhibitor I 0.072 | ibrutinib 0.003 | [1] -0.027 | ralimetinib -0.019 | [2] -0.103 | [3] 0.117 | [4] -0.032 | pinometostat -0.042 | [5] -0.071 | [6] 0.128 | [7] 0.022 | [8] -0.014 | [9] 0 | [10] 0.012 | Nexturastat A -0.095 | vemurafenib 0.02 | [11] 0.022 | [12] 0.023 | givinostat 0.016 | barasertib 0.048

ATIC (UniProt P31939)
Sequence of UniProt P31939 (P31939 whole entry, looked up): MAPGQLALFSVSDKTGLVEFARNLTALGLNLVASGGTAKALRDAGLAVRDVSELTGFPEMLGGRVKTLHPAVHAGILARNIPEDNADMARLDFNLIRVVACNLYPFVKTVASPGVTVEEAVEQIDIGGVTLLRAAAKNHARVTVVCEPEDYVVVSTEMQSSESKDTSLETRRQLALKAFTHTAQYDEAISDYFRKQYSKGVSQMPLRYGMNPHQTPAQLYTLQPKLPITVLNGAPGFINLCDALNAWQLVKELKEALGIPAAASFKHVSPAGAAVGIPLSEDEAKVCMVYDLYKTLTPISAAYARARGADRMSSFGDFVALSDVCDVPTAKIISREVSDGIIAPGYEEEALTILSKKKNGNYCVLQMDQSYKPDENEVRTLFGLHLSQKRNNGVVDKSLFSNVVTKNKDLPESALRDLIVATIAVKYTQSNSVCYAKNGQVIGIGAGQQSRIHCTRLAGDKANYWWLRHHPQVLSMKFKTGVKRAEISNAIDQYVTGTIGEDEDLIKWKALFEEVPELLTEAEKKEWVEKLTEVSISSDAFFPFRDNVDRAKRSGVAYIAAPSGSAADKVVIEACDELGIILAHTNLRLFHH
inactive: IRAK-1-4 Inhibitor I 0.018 | ibrutinib 0.013 | [1] -0.015 | ralimetinib -0.007 | [2] 0 | [3] 0.079 | [4] -0.044 | pinometostat -0.04 | [5] -0.023 | [6] 0.064 | [7] 0.083 | [8] -0.022 | [9] 0.059 | [10] 0.022 | Nexturastat A -0.076 | vemurafenib 0.025 | [11] 0.052 | [12] 0.019 | givinostat -0.036 | barasertib 0.013

BLVRB (UniProt P30043)
Sequence of UniProt P30043 (P30043 whole entry, looked up): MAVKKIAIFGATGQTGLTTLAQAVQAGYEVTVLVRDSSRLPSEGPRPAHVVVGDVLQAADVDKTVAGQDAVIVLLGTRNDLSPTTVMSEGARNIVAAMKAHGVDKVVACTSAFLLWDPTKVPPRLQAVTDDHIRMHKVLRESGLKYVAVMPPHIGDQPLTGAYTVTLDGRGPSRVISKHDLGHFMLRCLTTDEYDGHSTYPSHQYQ
inactive: IRAK-1-4 Inhibitor I 0.075 | ibrutinib 0.037 | [1] 0.154 | ralimetinib 0.056 | [2] -0.019 | [3] -0.048 | [4] -0.037 | pinometostat -0.005 | [5] -0.046 | [6] 0.059 | [7] 0.094 | [8] -0.023 | [9] -0.025 | [10] 0.027 | Nexturastat A -0.014 | vemurafenib 0.069 | [11] 0.063 | [12] 0.037 | givinostat 0.03 | barasertib 0.025

ACACB (UniProt O00763)
active: [3] -0.515
inactive: IRAK-1-4 Inhibitor I -0.23 | ibrutinib 0.02 | [1] 0.108 | ralimetinib 0.216 | [2] 0 | [4] 0.066 | pinometostat 0.315 | [5] 0.11 | [6] 0.027 | [7] -0.037 | [8] 0.01 | [9] 0.006 | [10] -0.065 | Nexturastat A 0.344 | vemurafenib 0.108 | [11] 0.012 | [12] 0.152 | givinostat 0.149 | barasertib 0.06

ANXA5 (UniProt P08758)
Sequence of UniProt P08758 (P08758 whole entry, looked up): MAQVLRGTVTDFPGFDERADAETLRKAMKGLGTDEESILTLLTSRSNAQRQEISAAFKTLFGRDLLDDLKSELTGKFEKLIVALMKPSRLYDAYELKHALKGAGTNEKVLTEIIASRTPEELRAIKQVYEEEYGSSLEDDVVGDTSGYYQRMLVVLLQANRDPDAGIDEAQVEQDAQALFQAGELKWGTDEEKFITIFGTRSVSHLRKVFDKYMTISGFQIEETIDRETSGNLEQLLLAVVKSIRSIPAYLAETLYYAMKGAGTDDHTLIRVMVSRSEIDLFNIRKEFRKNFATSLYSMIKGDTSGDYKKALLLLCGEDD
inactive: IRAK-1-4 Inhibitor I -0.013 | ibrutinib -0.05 | [1] -0.019 | ralimetinib -0.018 | [2] -0.006 | [3] -0.069 | [4] 0.017 | pinometostat -0.026 | [5] 0 | [6] 0.032 | [7] 0.057 | [8] -0.065 | [9] -0.01 | [10] 0.068 | Nexturastat A -0.116 | vemurafenib 0.07 | [11] 0.071 | [12] 0.039 | givinostat 0.033 | barasertib 0.034
